Measurements from PubChem BioAssay AID431 (Sanford-Burnham Center for Chemical Genomics, 2006).
About 1,100 (1.7%) of roughly 63,000 compounds were called active. Only a selection was taken, and actives are over-represented in it overall. Potency and affinity values are given separately. A number with no mark means an inactive call.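 How the source made its calls: active means compounds whose percent cytotoxicity in the single-dose primary screen, scaled between solvent and toxic-drug controls, exceeds 50; inactive means the rest.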

Experiment: cytotoxicity in KRAS-transformed pancreatic duct cells, primary screen, cell-based, fluorescence, HTS (AID 431);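 further: 0% = DMSO solvent wells and 100% = doxorubicin-treated wells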
Conditions: HPDE-C7K KRASV12 cells, Alamar Blue viability, 48 h; at 10 µM; hits give high values

Structure (SMILES) | cytotoxicity
Cc1cc2n(n1)C(c1ccccc1Cl)Nc1ccccc1-2 (centres undefined) | 18.6%
Cc1ccccc1Cc1c(C)nc2c(C(=O)N3CCN(Cc4ccc5c(c4)OCO5)CC3)cnn2c1C | -9.2%
c1ccc2c(c1)[nH]c1c(N3CCSCC3)ncnc12 | 44.2%
CCOc1cc(NC(=O)c2ccccn2)c(OCC)cc1NC(=O)CC(C)C | 9.9%
O=S(=O)(c1ccc(N2CCOCC2)cc1)N1CCOCC1 | -6.3%
Oc1c(/C=N/c2ncn[nH]2)ccc2ccccc12 | 65.8% (active)
N#Cc1c2c(c(=S)n(-c3ccccc3)c1N)CCCC2 | 0.5%
COc1cc(C2N(c3ccccc3)CCN2c2ccccc2)ccc1OC(C)=O | -13.9%
Cc1ccc2c(c1)-c1ccccc1S(=O)(=O)N2 | 11.5%
COc1ccc2c(c1)C(=O)CC(c1ccccc1F)O2 (centres undefined) | 7.5%
C[C@]12CC[C@@H]3c4ccc(O)cc4CC[C@H]3[C@@H]1CC[C@@H]2OC(=O)CCC(=O)O | -1.7%
COC(=O)C1=C(C)OC(N)=C(C#N)C1C1CCCCC1 (centres undefined) | -11.1%
CCn1c(SCC(=O)c2cc(OC)ccc2OC)nc2c1c(=O)n(C)c(=O)n2C | -4.8%
Cc1cc(N2C(=O)C(=O)/C(=C(/O)c3ccc(F)cc3)C2c2cccc(Br)c2)no1 (centres undefined) | 72.5% (active)
COC(=O)c1sc(NC(=O)COc2ccccc2OC)nc1C | -10.6%
Cn1nc(-c2ccc(Cl)cc2)c2cc(C(=O)N3CCN(c4ccccn4)CC3)sc21 | -7.2%
CCOC(=O)c1ccc2nc(NC(=O)C(C)C)sc2c1 | 6.2%
CCn1c(SCC(=O)Nc2nc(-c3ccccc3)cs2)nnc1-c1ccccc1O | 55.5% (active)
O=C(NCc1ccc(Cl)cc1)c1ccc(COCC(F)(F)F)o1 | 7.2%
Nc1nnnn1/N=C/c1cccc(Oc2ccccc2)c1 | -6.8%
CCCCOc1ccc(C(=O)N2CCCCCC2)cc1 | -8.5%
COc1ccc2nc(NCc3ccccc3)[nH]c2c1 | 39.9%
Cc1cnc(NC(=O)COc2ccccc2)s1 | 1.6%
Nc1c(NC2CCCCC2)c2ccccc2oc1=O | -25.2%
COc1cccc(NC(=O)C2CCN(c3ncccn3)CC2)c1 | 3%
CCOC(=O)Cc1cc(=O)[nH]c(Nc2nc3ccccc3o2)n1 | -12.3%

Structure (SMILES) | cytotoxicity
CCOC(=O)CNC(=O)Nc1cc(C(C)(C)C)nn1-c1ccccc1 | -5.3%
O=CN1Cc2[nH]c3ccccc3c2N(c2ccc(Cl)cc2)C1=O | -0.4%
O=C1CC(C(F)(F)C(F)(F)C(F)(F)C(F)F)=Nc2ccccc2N1 | -3.2%
O=S(=O)(Nc1ccc(-c2nc3ccccc3o2)cc1)c1ccccc1 | 52% (active)
Cc1nc(N2CCCC2)c2nnn(Cc3ccccc3Cl)c2n1 | -7.7%
COc1ccc(C(=O)N2CCCC(c3nc(-c4cccs4)no3)C2)cc1 (centres undefined) | 3%
COc1ccccc1Cn1c2nc3ccccc3nc2c2c(=O)n(CC(C)C)cnc21 | 5%
O=S(=O)(c1ccc(S(=O)(=O)N2CCCC2)cc1)N1CCCCCC1 | -15%
O=C(CCN1CCc2ccccc21)c1ccc2c(c1)OCCO2 | 4.4%
CN(CCOC(=O)c1ccc2c(c1)OCCO2)Cc1ccccc1 | -8%
COc1ccc(C)cc1NC(=O)CN(c1ccccc1)S(C)(=O)=O | -2.4%
O=C(CCCn1c(=S)[nH]c2cc3c(cc2c1=O)OCO3)N1CCN(c2ccccc2)CC1 | -7.8%
Cc1cc(C)n(-c2nnc(C)n2/N=C/c2ccccc2OCc2ccccc2Cl)n1 | 43.9%
C=C(C)COc1ccc(-c2nc(N)ncc2-c2ccc(OC)cc2)c(O)c1 | 120% (active)
CC[C@@H](C)[C@H](NC(=O)C1CCN(C(=O)[C@@H](NS(=O)(=O)c2ccc(C)cc2)C(C)C)CC1)C(=O)O | -19.2%
O=C1C(=C(O)c2ccccc2)C(=O)c2ccccc21 | 2%
O=C(Nc1ccc(Cl)cc1)NC1CCS(=O)(=O)C1 (centres undefined) | -15%
N#C/C(C(=O)N1CCOCC1)=C1\Nc2ccccc2S1 | 14.5%
Cc1nc(-c2ccc3c(c2)OCO3)cs1 | -26.4%
COC(=O)CCC(=O)Oc1ccc(OC(=O)CCC(=O)OC)cc1 | 18.3%
COc1ccc2[nH]c(C(=O)O)c(CCC(=O)O)c2c1 | 1.5%
CSc1nc(N)nc(SCC(=O)OC(C)C)c1C#N | -1.2%
C=CCOC(=O)C1=C(C)NC(SCC(=O)N(CC)CC)=C(C#N)C1c1ccco1 (centres undefined) | -4.1%
O=S(=O)(Nc1ccc2c(c1)nc1n2CCN(Cc2ccccc2)C1)c1ccc(Cl)cc1 | 51.1% (active)
CS(=O)(=O)N1CCc2cc(C(=O)O)ccc21 | 8.3%
O=C(NC1CCCC1)C(c1cccs1)N(C(=O)c1ccno1)c1ccccc1 (centres undefined) | 2.6%

Structure (SMILES) | cytotoxicity
COc1cccc(Oc2cncnc2-c2ccc(OC)cc2O)c1 | 21.1%
CC(=O)c1c(C)[nH]c(C(=O)OCC(=O)Nc2cc(C(F)(F)F)ccc2N2CCOCC2)c1C | 14.5%
O=C1c2[nH]nc(-c3ccccc3O)c2C(c2cccc(Cl)c2)N1CC1CCCO1 (centres undefined) | 38.2%
Cc1ccc(S(=O)(=O)NC(=NCC(=O)O)c2ccccc2)cc1 | 5.9%
O=S(=O)(c1ccccc1)c1nc(-c2ccco2)oc1NCc1cccnc1 | 14.5%
COc1ccc(OCc2nn3c(-c4ccccn4)nnc3s2)cc1 | 4%
CN1CCN(S(=O)(=O)c2ccc(NC(=O)Nc3cccc(Cl)c3)cc2)CC1 | 53% (active)
C=CCn1c(C)cc(C(=O)CSc2nnc(NCc3ccccc3)s2)c1C | 64.7% (active)
Cc1ccc(Cl)cc1N1CCN(S(=O)(=O)c2cccc(S(=O)(=O)N3CCCC3)c2)CC1 | 0.2%
CCC(c1nc2ccccc2c(=O)n1CCCn1ccnc1)N1C(=O)c2ccccc2C1=O (centres undefined) | -3.6%
O=C(Nc1ccccc1C(=O)N1CCN(Cc2ccccc2)CC1)c1ccccn1 | 8.7%
CNC(=O)C1C2C=CC3(O2)C1C(=O)N(C1CC1)C3C(=O)NCc1ccc(OC)cc1 (centres undefined) | 3.6%
COc1ccc(-c2nnc3sc(-c4c(OC)cccc4OC)nn23)cc1 | 10.6%
Cc1ccc(S(=O)(=O)CC(c2ccccc2)N2CCOCC2)cc1 (centres undefined) | -3.6%
COc1ccc(CCNC(=O)CSc2nc(N)c3c(C)c(C)oc3n2)cc1OC | 4.3%
N=c1cc(C2(O)CCCCC2)n2c(nc3ccccc32)s1 | 59% (active)
CCOC(=O)C1=C(C)C(c2ccc(OC)cc2OC)NC(=O)N1 (centres undefined) | -21.1%
Cc1ccc2c(c1)[nH]c1c(=O)n(CCCN3CCOCC3)cnc12 | -20.9%
COc1cc2c(C#N)c(N3CCN(c4ccccc4OC)CC3)nc(N)c2c(N)n1 | 57.2% (active)
Cc1nc(-c2ccccc2)cc(=O)[nH]1 | 6.9%
CCOC(=O)c1sc(NC(=O)CSc2nc3c(cc2C#N)CCCCCC3)c(C#N)c1C | 81.6% (active)
CC(CC(=O)O)CC1=NS(=O)(=O)c2ccccc2N1 (centres undefined) | -8.6%
CCc1cc2c(N3CCN(c4ccccc4)CC3)ncnc2s1 | 91.1% (active)
CC1(C)CC(=O)C2=C(C1)OC(N)=C(C#N)C2c1cccc(OC(=O)c2ccco2)c1 (centres undefined) | -2.4%
CCOC(=O)CSC1=C(C#N)C(c2ccc3c(c2)OCO3)CC(=O)N1 (centres undefined) | 27.9%
COc1ccc(C2CC(=O)N3C(=C2C#N)SCC3(O)c2ccccc2)cc1 (centres undefined) | 12.5%

Structure (SMILES) | cytotoxicity
CN(C)c1ccc(C2C=C(c3ccc(Cl)cc3OC(F)F)Nc3ncnn32)cc1 (centres undefined) | 50.9% (active)
CC1CCCCN1S(=O)(=O)c1ccc(NC(=O)c2cccs2)cc1 (centres undefined) | 57.2% (active)
CC(=O)Nc1cc2c(cc1C(=O)C(C)C)OCCO2 | -0.7%
Cn1cc(S(=O)(=O)CC(=O)N2CCc3ccccc32)c2ccccc21 | 26.9%
COc1ccc(C(=O)n2c(-c3ccco3)nc3ccccc32)cc1 | 58.3% (active)
CCOC(=O)COC(=O)c1ccc(O)cc1 | 1.8%
COc1ccc(CC(=O)N2CCNC2=O)cc1 | -17.1%
CCOc1cc(C2C(C#N)=C(N)OC3CCCC(=O)C32)ccc1OCCN1CCOCC1 (centres undefined) | -27%
Cc1ccc(C)c(S(=O)(=O)C(C#N)c2nc3ccccc3nc2N2CCOCC2)c1 (centres undefined) | -1.1%
Cc1ccc(C)c(Cn2c(=O)n(CCC(=O)NCc3ccco3)c(=O)c3ccccc32)c1 | 3%
O=C(NC1CCCC1)C1CC1c1ccccc1 (centres undefined) | 17.8%
CCn1c2ccccc2c2nnc(SCC(=O)NC(CC(C)C)C(=O)OC)nc21 (centres undefined) | 2.3%
Nc1nnc(N2CCCCC2)s1 | -11.2%
O=C(Nc1cnn(Cc2ccccc2)c1)c1cc2nc(-c3ccco3)cc(C(F)(F)F)n2n1 | 24.8%
Cc1ccc(S(=O)(=O)Nc2ccc3nc(N)sc3c2)cc1 | 4.4%
CCOC(=O)c1cc(C)n(CCc2ccccc2)c1C | 0.4%
Cc1cccc(Nc2nc(N)nc(CN3CCN(c4ccccc4)CC3)n2)c1 | -21.7%
Cc1ccccc1Nc1cc2ccccc2c(=O)[nH]1 | 73.3% (active)
c1ccc(C2=Nn3c(nnc3-c3n[nH]c4c3CCC4)SC2)cc1 | 10.4%
CCOc1ccc(OCC)c(NC(=O)CSc2nc3ccccc3c(=O)n2C)c1 | 16.7%
COc1ccc(-c2cc(=O)n(-c3nc4ccccc4[nH]3)[nH]2)cc1 | 10.5%
Cc1cc(C)nc(SC(C)C(=O)Nc2ccc(S(N)(=O)=O)cc2)n1 (centres undefined) | -10.7%
CCCOc1ccc2nc(NC(=O)OC)[nH]c2c1 | 61.1% (active)
CC1C(=O)C(C)C(c2ccc3c(c2)OCO3)NC1c1ccc2c(c1)OCO2 (centres undefined) | 1.3%
CC(C)N(Cc1nc(-c2ccc(Cl)cc2)no1)C(=O)CCCN1C(=O)c2ccccc2C1=O | 3.9%
CC(C)(CSc1nncn1N)NS(=O)(=O)c1ccc(Cl)cc1 | 0%
